Structures are written as SMILES. Records with an inconclusive call do not appear. Where a call stands in place of a potency, no number is given. Active and inactive are the calls of the source. The call rests on the fitted dose curve; in most records, active means well fitted inhibition curve with a large enough effect; inconclusive means small, poorly fitted or top-dose-only effect; inactive means flat fitted curve, though single readings scatter.

These results are taken from PubChem BioAssay (NCATS).
Potency means the concentration at half of the fitted maximal effect.

The first test relates to MCC-26. Nature of the test: qHTS assay to identify novel small-molecules to repurpose for Merkel cell carcinoma treatment (AID 1296009). Further: nearly all actives have a fitted effect of over 60% in size. The settings on record: MCC and control cell lines, CellTiter-Glo viability, 72 h; series mostly up to 46 µM. Put shortly:
(§1)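 Cell viability measured by CellTiter-Glo following 72 hr compound treatment at 37 degree celsius, with NPC and MIPE libraries tested in 8- and 11-point concentration series.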
Background: In qHTS, concentration-response curves come from the screen itself.
As for `CCN1CCN(C(=O)N[C@@H](C(=O)N[C@@H]2C(=O)N3C(C(=O)O)=C(CSc4nnnn4C)CS[C@H]23)c2ccc(O)cc2)C(=O)C1=O`, the Potency entry was “inactive”.

As to `O=C(O)P(=O)(O)O`, the Potency result was “inactive”.

As for `O=S(c1cc(Cl)cc(Cl)c1O)c1cc(Cl)cc(Cl)c1O`, the Potency result is “inactive”.

For the compound `CN1CCN(CCC(=O)N2c3ccccc3Sc3ccc(C(F)(F)F)cc32)CC1`, the Potency entry is “inactive”.

For `C=C1c2cccc(O)c2C(O)=C2C(=O)[C@]3(O)C(O)=C(C(N)=O)C(=O)[C@@H](N(C)C)[C@@H]3[C@@H](O)[C@H]12`, the Potency result is “inactive”.

With `Nc1ccc(C(=O)NCC(=O)O)cc1`, the Potency entry was “inactive”.

For the compound `CN1CCN(C2=Nc3ccccc3Sc3ccc(Cl)cc32)CC1`, the Potency result was “inactive”.

For `C#C[C@]1(O)CC[C@H]2[C@@H]3CCc4cc(OC)ccc4[C@H]3CC[C@@]21C`, the Potency result is “inactive”.

As for `Cc1cn([C@H]2C[C@H](F)[C@@H](CO)O2)c(=O)[nH]c1=O`, the Potency entry was “inactive”.

For the compound `O=C(Nc1ccc([N+](=O)[O-])cc1)Nc1ccc([N+](=O)[O-])cc1`, the Potency entry is “inactive”.

For the compound `O=C(O)Cc1csc(-c2ccc(Cl)cc2)n1`, the Potency entry is “inactive”.

In the case of `COc1cc([C@H]2Oc3cc([C@H]4Oc5cc(O)cc(O)c5C(=O)[C@@H]4O)ccc3O[C@@H]2CO)ccc1O`, the Potency result is “inactive”.

For the compound `Nc1nc(Cl)nc2c1ncn2[C@@H]1O[C@H](CO)[C@@H](O)[C@@H]1F`, the Potency is 3760 nM (active).

For the compound `CC(=O)O[C@]1(C(C)=O)CC[C@H]2[C@@H]3C=C(Cl)C4=CC(=O)CC[C@]4(C)[C@H]3CC[C@@]21C`, the Potency entry is “inactive”.

For `CCNC(=O)NCc1cccc(Cl)c1`, the Potency result is “inactive”.

The subject of the next test is MKL-1. Described as above. The settings on record: MCC and control cell lines, CellTiter-Glo viability, 72 h; series mostly up to 46 µM. Summed up:
as §1
Background: In ATP-based viability assays light output follows the ATP content of the culture.
On to `CCCN(CCC)S(=O)(=O)c1ccc(C(=O)O)cc1`, for which the Potency result is “inactive”.

`CC(C)Cc1ccc(CC(=O)O)cc1`: the Potency result is “inactive”.

For the compound `c1ccc(CC2=NCCN2)cc1`, the Potency entry was “inactive”.

On to `CC(C)[N+](C)(C)CC(O)COc1cccc2ccccc12` (stereo not drawn), for which the Potency entry was “inactive”.

Turning to `CC(C)(C)NCC(O)COc1cccc2c1C[C@H](O)[C@H](O)C2` (stereo partly drawn), the Potency entry was “inactive”.

`OCc1ccccn1`: the Potency entry was “inactive”.

In the case of `Cc1cc(C)cc(OCC2CNC(=O)O2)c1` (stereo not drawn), the Potency result is “inactive”.

`C[C@H]1O[C@@H](O[C@H]2CC[C@@]3(C)[C@H](CC[C@@H]4[C@@H]3C[C@@H](O)[C@]3(C)[C@@H](C5=CC(=O)OC5)CC[C@]43O)C2)C[C@H](O)[C@@H]1O[C@H]1C[C@H](O)[C@H](O[C@H]2C[C@H](O)[C@H](O[C@@H]3O[C@H](CO)[C@@H](O)[C@H](O)[C@H]3O)[C@@H](C)O2)[C@@H](C)O1`: the Potency is 531 nM (active).

Consider `O=[N+]([O-])c1ccc(/C=N\O)o1`, for which the Potency was 18800 nM (active).

Take `CC(=O)OCC1=C(C(=O)O)N2C(=O)[C@@H](NC(=O)CSc3ccncc3)[C@H]2SC1`: the Potency entry was “inactive”.

Regarding `CC(=O)NCCCCCC(=O)O`, the Potency entry is “inactive”.

Regarding `CC(=O)Nc1ccc(OCC(O)CNC(C)C)cc1` (stereo not drawn), the Potency result is “inactive”.

For `NS(=O)(=O)c1ccc(Cl)c(S(N)(=O)=O)c1`, the Potency entry was “inactive”.

In the case of `CC[C@H](c1ccc(O)cc1)[C@@H](CC)c1ccc(O)cc1`, the Potency result was “inactive”.

In the case of `C[N+]12CCC(CC1)C(OC(=O)C(O)(c1ccccc1)c1ccccc1)C2` (stereo not drawn), the Potency result was “inactive”.

Turning to `CC1(COc2ccc(CC3SC(=O)NC3=O)cc2)CCCCC1` (stereo not drawn), the Potency entry is “inactive”.

`O=C(Oc1cccc2cccnc12)c1ccccc1`: the Potency result was “inactive”.

Turning to `CCN1CCN(C(=O)N[C@@H](C(=O)N[C@@H]2C(=O)N3C(C(=O)O)=C(CSc4nnnn4C)CS[C@H]23)c2ccc(O)cc2)C(=O)C1=O`, the Potency result was “inactive”.

Regarding `O=C(O)P(=O)(O)O`, the Potency result is “inactive”.

Turning to `O=S(c1cc(Cl)cc(Cl)c1O)c1cc(Cl)cc(Cl)c1O`, the Potency result was “inactive”.

Consider `C=C1c2cccc(O)c2C(O)=C2C(=O)[C@]3(O)C(O)=C(C(N)=O)C(=O)[C@@H](N(C)C)[C@@H]3[C@@H](O)[C@H]12`, for which the Potency entry was “inactive”.

With `Nc1ccc(C(=O)NCC(=O)O)cc1`, the Potency result is “inactive”.

For the compound `CN1CCN(C2=Nc3ccccc3Sc3ccc(Cl)cc32)CC1`, the Potency result is “inactive”.

As for `C#C[C@]1(O)CC[C@H]2[C@@H]3CCc4cc(OC)ccc4[C@H]3CC[C@@]21C`, the Potency result was “inactive”.

With `Cc1cn([C@H]2C[C@H](F)[C@@H](CO)O2)c(=O)[nH]c1=O`, the Potency entry was “inactive”.

For the compound `O=C(Nc1ccc([N+](=O)[O-])cc1)Nc1ccc([N+](=O)[O-])cc1`, the Potency result is “inactive”.

With `O=C(O)Cc1csc(-c2ccc(Cl)cc2)n1`, the Potency result is “inactive”.

Take `COc1cc([C@H]2Oc3cc([C@H]4Oc5cc(O)cc(O)c5C(=O)[C@@H]4O)ccc3O[C@@H]2CO)ccc1O`: the Potency result was “inactive”.

As to `Nc1nc(Cl)nc2c1ncn2[C@@H]1O[C@H](CO)[C@@H](O)[C@@H]1F`, the Potency was 119 nM (active).

As for `CC(=O)O[C@]1(C(C)=O)CC[C@H]2[C@@H]3C=C(Cl)C4=CC(=O)CC[C@]4(C)[C@H]3CC[C@@]21C`, the Potency result is “inactive”.

Take `CCNC(=O)NCc1cccc(Cl)c1`: the Potency entry is “inactive”.

The test system of the next test is MKL-2. The description is as above. The settings on record: MCC and control cell lines, CellTiter-Glo viability, 72 h; series mostly up to 46 µM. Put shortly: as §1
On to `CCCN(CCC)S(=O)(=O)c1ccc(C(=O)O)cc1`, for which the Potency entry was “inactive”.

`CC(C)Cc1ccc(CC(=O)O)cc1`: the Potency entry was “inactive”.

Regarding `CC(C)[N+](C)(C)CC(O)COc1cccc2ccccc12` (stereo not drawn), the Potency result is “inactive”.

For the compound `CC(C)(C)NCC(O)COc1cccc2c1C[C@H](O)[C@H](O)C2` (stereo partly drawn), the Potency result was “inactive”.

For `OCc1ccccn1`, the Potency entry was “inactive”.

Regarding `Cc1cc(C)cc(OCC2CNC(=O)O2)c1` (stereo not drawn), the Potency result was “inactive”.

With `C[C@H]1O[C@@H](O[C@H]2CC[C@@]3(C)[C@H](CC[C@@H]4[C@@H]3C[C@@H](O)[C@]3(C)[C@@H](C5=CC(=O)OC5)CC[C@]43O)C2)C[C@H](O)[C@@H]1O[C@H]1C[C@H](O)[C@H](O[C@H]2C[C@H](O)[C@H](O[C@@H]3O[C@H](CO)[C@@H](O)[C@H](O)[C@H]3O)[C@@H](C)O2)[C@@H](C)O1`, the Potency is 299 nM (active).

Take `CC(=O)NCCCCCC(=O)O`: the Potency result was “inactive”.

For `CC(=O)Nc1ccc(OCC(O)CNC(C)C)cc1` (stereo not drawn), the Potency result is “inactive”.

As to `NS(=O)(=O)c1ccc(Cl)c(S(N)(=O)=O)c1`, the Potency entry was “inactive”.

For the compound `C[N+]12CCC(CC1)C(OC(=O)C(O)(c1ccccc1)c1ccccc1)C2` (stereo not drawn), the Potency entry is “inactive”.

As for `CC1(COc2ccc(CC3SC(=O)NC3=O)cc2)CCCCC1` (stereo not drawn), the Potency result is “inactive”.

For the compound `CCN1CCN(C(=O)N[C@@H](C(=O)N[C@@H]2C(=O)N3C(C(=O)O)=C(CSc4nnnn4C)CS[C@H]23)c2ccc(O)cc2)C(=O)C1=O`, the Potency result was “inactive”.

For the compound `O=C(O)P(=O)(O)O`, the Potency result was “inactive”.

As to `O=S(c1cc(Cl)cc(Cl)c1O)c1cc(Cl)cc(Cl)c1O`, the Potency result was “inactive”.

In the case of `Nc1ccc(C(=O)NCC(=O)O)cc1`, the Potency result is “inactive”.

As to `CN1CCN(C2=Nc3ccccc3Sc3ccc(Cl)cc32)CC1`, the Potency entry is “inactive”.

In the case of `Cc1cn([C@H]2C[C@H](F)[C@@H](CO)O2)c(=O)[nH]c1=O`, the Potency entry was “inactive”.

Consider `O=C(Nc1ccc([N+](=O)[O-])cc1)Nc1ccc([N+](=O)[O-])cc1`, for which the Potency result was “inactive”.

On to `O=C(O)Cc1csc(-c2ccc(Cl)cc2)n1`, for which the Potency result is “inactive”.

With `COc1cc([C@H]2Oc3cc([C@H]4Oc5cc(O)cc(O)c5C(=O)[C@@H]4O)ccc3O[C@@H]2CO)ccc1O`, the Potency entry is “inactive”.

As for `CCNC(=O)NCc1cccc(Cl)c1`, the Potency result was “inactive”.
